Experimental data: the supplement of paper PMC9262897, “Low-cost anti-mycobacterial drug discovery using engineered E. coli” (Nature Communications, 2022)
Counter-ions that a name gives are not always drawn. ± gives the standard deviation of the averaged measurements.

Legend:
Experiment in all cases: growth (OD600 after 10 h); higher = more growth (less inhibition)
[1] = system: E. coli TESEC Alr+ wild-type control; conditions: compound 0.1 mM; raw OD600 reference: median of DMSO wells 0.241, cell-free background 0.041
Description: (§1)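 TESEC Mtb Alr E. coli, or the Alr+ wild-type control, in 384-well plates with Prestwick library compounds at 0.1 mM and 1% DMSO, across arabinose induction levels of 1E3 to 1E7 nM. Growth is read as OD600 after 10 h at 37 °C in triplicate biological replicates.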

E. coli TESEC Mtb Alr [2] = conditions: compound 0.1 mM
Description: as §1

E. coli TESEC Mtb Asd = conditions: compound 0.1 mM
Description: (§2)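 TESEC E. coli strains in which the native enzyme is deleted and replaced by arabinose-inducible Mtb Asd, DapB, CysH or TrpD, each grown in its selective medium. Strains were screened against the Prestwick library at 0.1 mM and 1% DMSO in 384-well format at low and high arabinose induction. Growth is read as OD600 after 10 h in triplicate.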

E. coli TESEC Mtb DapB = conditions: compound 0.1 mM
Description: as §2

[3] = system: E. coli TESEC Alr+ wild-type control; conditions: compound 0.1 mM; raw OD600 reference: median of DMSO wells 0.49, cell-free background 0.052
Description: (§3)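 TESEC Mtb Alr E. coli (ΔaraC ΔtolC ΔentC Δalr ΔdadX, arabinose-inducible Mtb Alr) or the Alr+ wild-type control strain, grown in defined M9-fructose medium without D-alanine in 96-well plates with Prestwick library compounds at 0.1 mM and 1% DMSO. Low Alr induction is 0.1 µM arabinose and high induction is 10 mM arabinose.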

E. coli TESEC Mtb Alr [4] = conditions: compound 0.1 mM; remark: listed apart in the source
Description: as §3

[5] = arabinose 1000 nM, raw OD600 reference: median of DMSO wells 0.294, cell-free background 0.041
[6] = arabinose 10000 nM, raw OD600 reference: median of DMSO wells 0.264, cell-free background 0.041
[7] = arabinose 100000 nM, raw OD600 reference: median of DMSO wells 0.201, cell-free background 0.041
[8] = arabinose 1000000 nM, raw OD600 reference: median of DMSO wells 0.193, cell-free background 0.041
[9] = arabinose 10000000 nM, raw OD600 reference: median of DMSO wells 0.146, cell-free background 0.041
[10] = arabinose induction (level): High, raw OD600 reference: median of DMSO wells 0.331, cell-free background 0.041
[11] = arabinose induction (level): Low, raw OD600 reference: median of DMSO wells 0.417, cell-free background 0.041
[12] = arabinose induction (level): High, raw OD600 reference: median of DMSO wells […], cell-free background 0.041
[13] = arabinose induction (level): Low, raw OD600 reference: median of DMSO wells 0.227, cell-free background 0.041
[14] = arabinose 100 nM, raw OD600 reference: median of DMSO wells 0.413, cell-free background 0.052
[15] = arabinose 10000000 nM, raw OD600 reference: median of DMSO wells […], cell-free background 0.052

SMILES | growth [1] | growth (E. coli TESEC Mtb Alr [2]; [5]) | growth (E. coli TESEC Mtb Alr [2]; [6]) | growth (E. coli TESEC Mtb Alr [2]; [7]) | growth (E. coli TESEC Mtb Alr [2]; [8]) | growth (E. coli TESEC Mtb Alr [2]; [9]) | growth (E. coli TESEC Mtb Asd; [10]) | growth (E. coli TESEC Mtb Asd; [11]) | growth (E. coli TESEC Mtb DapB; [12]) | growth (E. coli TESEC Mtb DapB; [13]) | growth [3] | growth (E. coli TESEC Mtb Alr [4]; [14]) | growth (E. coli TESEC Mtb Alr [4]; [15])
CCCOc1cc(N)ccc1C(=O)OCCN(CC)CC [Propoxycaine hydrochloride] | 0.229 ± 0.005 | 0.289 ± 0.0076 | 0.274 ± 0.01 | 0.199 ± 0.034 | 0.22 ± 0.011 | 0.138 ± 0.0039 | 0.36 ± 0.085 | 0.376 ± 0.079 | 0.225 ± 0.0078 | 0.22 ± 0.017 | 0.487 ± 0.08 | 0.41 ± 0.0052 | 0.361 ± 0.015
CC(C)(C)NCC(O)COc1cccc2c1CCC(=O)N2 (configuration not stated) [Carteolol hydrochloride] | 0.236 ± 0.0081 | 0.285 ± 0.02 | 0.2521 ± 0.002 | 0.197 ± 0.043 | 0.181 ± 0.0071 | 0.143 ± 0.0038 | 0.222 ± 0.024 | 0.349 ± 0.1 | 0.187 ± 0.0085 | 0.217 ± 0.022 | 0.649 ± 0.043 | 0.405 ± 0.009 | 0.334 ± 0.0046
Cc1cccc(C)c1NC(=O)C1CCCCN1C (configuration not stated) [Mepivacaine hydrochloride] | 0.233 ± 0.012 | 0.2802 ± 0.0024 | 0.273 ± 0.0048 | 0.199 ± 0.026 | 0.225 ± 0.013 | 0.136 ± 0.0053 | 0.366 ± 0.042 | 0.367 ± 0.045 | 0.203 ± 0.013 | 0.216 ± 0.024 | 0.46 ± 0.038 | 0.41 ± 0.011 | 0.365 ± 0.0059
N#Cc1ccc(C(c2ccc(C#N)cc2)n2cncn2)cc1 [Letrozole] | 0.2404 ± 0.0017 | 0.308 ± 0.006 | 0.253 ± 0.0064 | 0.243 ± 0.028 | 0.16 ± 0.0045 | 0.146 ± 0.0044 | 0.243 ± 0.06 | 0.356 ± 0.086 | 0.213 ± 0.018 | 0.24 ± 0.032 | 0.502 ± 0.046 | 0.394 ± 0.016 | 0.309 ± 0.016
N[C@@H](Cc1ccc(O)c(O)c1)C(=O)O [Levodopa] | 0.229 ± 0.0045 | 0.275 ± 0.015 | 0.267 ± 0.015 | 0.199 ± 0.028 | 0.178 ± 0.0063 | 0.138 ± 0.0042 | 0.383 ± 0.026 | 0.455 ± 0.0078 | 0.195 ± 0.0078 | 0.209 ± 0.013 | 0.489 ± 0.052 | 0.413 ± 0.013 | 0.354 ± 0.018
Cn1c(=O)c2c(ncn2CC(=O)O)n(C)c1=O [Acefylline] | 0.248 ± 0.0081 | 0.307 ± 0.01 | 0.253 ± 0.0048 | 0.21 ± 0.0073 | 0.191 ± 0.0048 | 0.138 ± 0.0046 | 0.297 ± 0.04 | 0.433 ± 0.014 | 0.196 ± 0.0038 | 0.207 ± 0.021 | 0.457 ± 0.013 | 0.408 ± 0.007 | 0.347 ± 0.01
NS(=O)(=O)c1cc2c(cc1Cl)N=C(CSCc1ccccc1)NS2(=O)=O [Benzthiazide] | 0.241 ± 0.008 | 0.292 ± 0.023 | 0.254 ± 0.0055 | 0.171 ± 0.017 | 0.169 ± 0.0062 | 0.132 ± 0.0022 | 0.286 ± 0.026 | 0.487 ± 0.025 | 0.194 ± 0.016 | 0.21 ± 0.012 | 0.606 ± 0.051 | 0.405 ± 0.0095 | 0.3136 ± 0.0011
COC(=O)Nc1nc2ccc(SC(C)C)cc2[nH]1 [Methiazole] | 0.244 ± 0.0029 | 0.278 ± 0.0056 | 0.271 ± 0.0072 | 0.195 ± 0.013 | 0.219 ± 0.0056 | 0.151 ± 0.0024 | 0.365 ± 0.093 | 0.33 ± 0.048 | 0.204 ± 0.019 | 0.235 ± 0.035 | 0.523 ± 0.037 | 0.427 ± 0.0091 | 0.37 ± 0.025
CCN(CC)CC(=O)Nc1c(C)cccc1C [Lidocaine hydrochloride] | 0.238 ± 0.0076 | 0.256 ± 0.062 | 0.273 ± 0.017 | 0.194 ± 0.01 | 0.183 ± 0.0033 | 0.146 ± 0.0067 | 0.267 ± 0.048 | 0.403 ± 0.057 | 0.204 ± 0.0083 | 0.235 ± 0.048 | 0.586 ± 0.028 | 0.41 ± 0.0091 | 0.345 ± 0.019
CCCCOc1ccc(C(=O)CCN2CCCCC2)cc1 [Dyclonine hydrochloride] | 0.208 ± 0.004 | 0.278 ± 0.0053 | 0.252 ± 0.0069 | 0.183 ± 0.0081 | 0.143 ± 0.0049 | 0.144 ± 0.0069 | 0.269 ± 0.064 | 0.252 ± 0.01 | 0.149 ± 0.0069 | 0.176 ± 0.012 | 0.449 ± 0.034 | 0.408 ± 0.0048 | 0.355 ± 0.033
Clc1ccc(CO/N=C(\Cn2ccnc2)c2ccc(Cl)cc2Cl)c(Cl)c1 [Oxiconazole Nitrate] | 0.0527 ± 0.0022 | 0.0489 ± 0.0051 | 0.0625 ± 0.0013 | 0.0581 ± 0.003 | 0.0621 ± 0.0011 | 0.0621 ± 0.0089 | 0.0621 ± 0.001 | 0.0577 ± 0.0051 | 0.0621 ± 0.0016 | 0.0618 ± 0.0051 | 0.0828 ± 0.0028 | 0.095 ± 0.058 | 0.0891 ± 0.0035
COc1ccccc1OCC(O)COC(N)=O (configuration not stated) [Methocarbamol] | 0.2535 ± 0.00091 | 0.282 ± 0.0088 | 0.275 ± 0.012 | 0.218 ± 0.018 | 0.187 ± 0.0043 | 0.141 ± 0.006 | 0.292 ± 0.018 | 0.397 ± 0.058 | 0.178 ± 0.012 | 0.183 ± 0.018 | 0.509 ± 0.11 | 0.412 ± 0.0098 | 0.347 ± 0.0072
CCOC1O[C@H]([C@@H](COCc2ccccc2)OCc2ccccc2)[C@H](OCc2ccccc2)[C@H]1O (some centres not stated) [Tribenoside] | 0.23 ± 0.005 | 0.29 ± 0.008 | 0.255 ± 0.015 | 0.148 ± 0.0075 | 0.0915 ± 0.0035 | 0.154 ± 0.0022 | 0.214 ± 0.023 | 0.199 ± 0.015 | 0.155 ± 0.0039 | 0.155 ± 0.016 | 0.374 ± 0.015 | 0.378 ± 0.0058 | 0.0944 ± 0.017
CO[C@@]1(NC(=O)C(C(=O)O)c2ccc(O)cc2)C(=O)N2C(C(=O)O)=C(CSc3nnnn3C)CO[C@@H]21 (some centres not stated) [Moxalactam disodium salt] | 0.03947 ± 0.00038 | 0.0445 ± 0.0063 | 0.0401 ± 0.00064 | 0.039 ± 0.0013 | 0.03987 ± 0.00015 | 0.0393 ± 0.00046 | 0.0546 ± 0.0041 | 0.0559 ± 0.007 | 0.0504 ± 0.0038 | 0.0472 ± 0.001 | 0.04587 ± 5.8e-05 | 0.0472 ± 0.00072 | 0.056 ± 0.0067
